In all, about 58,000 […] went through this assay and about 3,600 (6.2%) were called active. Cut-off read from the data, not from the text of the source: active = GI50 up to about 1.1 µM and inactive = higher. Only a sample is shown. Measured potencies and affinities stand elsewhere.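 All cell lines were grown in 96-well plates and treated with compound for 48 hours. Abbreviation: GI50, concentration required for 50% inhibition of growth.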

For this assay, the system named is OVCAR-8. Put plainly: NCI tumour cell line growth inhibition, 48 h.
As to “[Bis(aminomethyl)dimethylsilane]tetrachloroplatinum(IV), CHEMBL2146190”, the GI50 was found to be 12 µM. The same measure for “mu-(1,7-nanodiamine-N,N')bis-(cis-aminedichloroplatimum (II)), CHEMBL2146215”: 52.6 µM. In the case of CISPLATIN, CHEMBL11359 it was 4.52 µM; in that of “[Bis(aminomethyl)diethylsilane]tetrachloroplatinum(IV), CHEMBL2146203”, 3.53 µM. In the case of “[Bis(aminomethyl)ethylmethylsilane]tetrachloroplatinum(IV), CHEMBL2146192” it was 3.7 µM; in that of “[Bis(aminomethyl)tetramethylenesilane]tetrachloropaltinum(IV), CHEMBL2146189”, 6.01 µM; in that of “cis-Bis[[(trimethylsilyl)methyl]amino]tetrachloroplatinum(IV), CHEMBL2146191”, 2.44 µM. On to “[Bis(aminomethyl)dimethylsilane]dichloroplatinum (II), CHEMBL2146201”, for which the GI50 was 29.8 µM.

The substance “[Bis(aminomethyl)pentamethylenesilane]tetrachloropaltinum(IV), CHEMBL2146204” returned a GI50 of 2.17 µM. The same measure for “[Bis(aminomethyl)tetramethylenesilane]dichloropaltinum(II), CHEMBL2146205”: 17 µM; for “[Bis(aminomethyl)pentamethylenesilane]dichloropaltinum(II), CHEMBL2146202”: 2.05 µM.
